From PubChem
Tau fluor cs: counter-screen for tau fibril formation inhibitors; 280,000 compounds, 0.93% hits; Potency, µM (series often up to 57.7 µM), inactives show top-dose activity change, negative = decrease; tau K18 P301L Alexa594 fluorescence, heparin fibrillization; also: nearly all actives have a fitted effect of over 55% in size
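Human tau K18 P301L (15 uM unlabeled, 0.24 uM Alexa 594-labeled) in 100 mM sodium acetate pH 7 with 20 uM heparin, 6 hr at 37 C. ThT 30 uM added, 1 hr ambient; Alexa 594 FP and total fluorescence read at 555/632 nm.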
Tau FP inhib: inhibitors of human tau fibril formation; P10636; K18 P301L tau heparin fibrillization, Alexa594 FP, 6 h; Potency, µM (top dose mostly 57.7 µM), without a hit: top-dose activity, negative = inhibition, usual class: inhibitors; 280,000 compounds, 0.39% hits; also: nearly all actives have a fitted effect of over 55% in size
Target sequence (P10636 561-689 P618L limits assumed): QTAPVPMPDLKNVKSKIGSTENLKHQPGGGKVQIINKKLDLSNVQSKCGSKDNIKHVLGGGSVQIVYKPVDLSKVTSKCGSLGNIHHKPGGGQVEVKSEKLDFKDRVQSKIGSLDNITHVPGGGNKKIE
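Heparin (20 uM) drove fibril formation of recombinant tau K18 P301L, 15 uM unlabeled with 0.24 uM Alexa 594 label, for 6 hr at 37 C in 100 mM sodium acetate pH 7. Fluorescence polarization (555/632 nm) read 1 hr after 30 uM ThT.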
Tau fibril ThT: inhibitors of human tau fibril formation, thioflavin T binding; P10636; Potency, µM (series often up to 57.4 µM), for inactives: at the highest dose activity, negative = inhibition, actives largely listed as inhibitors; recombinant tau K18 P301L (four-repeat tau fragment), heparin-induced fibrillization, ThT fluorescence; 270,000 compounds, 2.1% hits; also: nearly all actives have a fitted effect of over 55% in size
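Recombinant human tau K18 fragment […] carrying P301L, 15 uM unlabeled plus 0.24 uM Alexa 594-labeled, was fibrillized with 20 uM heparin in 100 mM sodium acetate pH 7 for 6 hr at 37 C; 30 uM ThT fluorescence read after 1 hr.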
Sfp PPTase inh: Sfp phosphopantetheinyl transferase inhibition; Potency, µM, for inactives: largest response in the series, negative = inhibition, most hits filed as inhibitors; Biochemical Sfp PPTase activity, qHTS; 310,000 compounds, 3.5% hits; Q9F4F7; AID 1490;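 also: the enzyme is Sfp with the accession as filed and its product quenches rhodamine fluorescence; 0% = enzyme reaction without inhibitor and -100% = no enzyme wells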
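Step 1, compound plus 15 nM Sfp-PPTase, 15 min, room temperature. Step 2, add rhodamine-CoA (5 uM) and BHQ-2-YbbR (12.5 uM). Step 3, read 525/598 nm fluorescence at 0 and 30 min.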
PLK1 PBD inh: inhibitors of human PLK1 polo-box domain binding. P53350. Plk1 PBD binding of FITC phosphopeptide, fluorescence polarization. 360,000 compounds, 2.8% hits. Potency, µM, inactives show max response, negative = inhibition, hits mostly inhibitors; also: series mostly up to about 57 µM; nearly all actives have a fitted effect of over 65% in size
VDR inh: blocks the human vitamin D receptor | 400,000 compounds, 0.93% hits | VDR-SRC2-3 peptide fluorescence polarization, 2 h | P11473 | Potency, µM, inactives show max response, negative = inhibition, actives largely listed as inhibitors
Target sequence (P11473 whole entry, looked up): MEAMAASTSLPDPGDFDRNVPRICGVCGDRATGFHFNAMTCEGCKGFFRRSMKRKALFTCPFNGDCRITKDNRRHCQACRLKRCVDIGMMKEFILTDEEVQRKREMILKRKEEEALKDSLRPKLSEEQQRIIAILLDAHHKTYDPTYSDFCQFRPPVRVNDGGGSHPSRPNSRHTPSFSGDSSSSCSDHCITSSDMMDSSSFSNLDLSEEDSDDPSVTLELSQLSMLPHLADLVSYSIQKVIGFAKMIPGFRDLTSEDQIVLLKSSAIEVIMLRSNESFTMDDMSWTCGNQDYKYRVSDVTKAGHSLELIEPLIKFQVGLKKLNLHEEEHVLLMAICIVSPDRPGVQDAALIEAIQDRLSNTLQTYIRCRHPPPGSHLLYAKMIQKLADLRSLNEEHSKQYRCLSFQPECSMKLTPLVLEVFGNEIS
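Signal is fluorescence polarization, reporting how far test compounds block the interaction of VDR with the SRC2-3 coregulator peptide after a 2 h room-temperature incubation.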
* marks the source's active call; other numbers are inactive results; ? = inconclusive; . = no result given; [ ] = remark or other dose. An excerpt weighted towards active compounds, which were near 6% of everything screened. Calls follow the shape of the dose curve; as a rule, active = well fitted curve in the direction sought with a large enough effect; inconclusive = small, poorly fitted or top-dose-only effect, or another doubt; inactive = no such curve, though single readings can be large; an effect the other way counts as inactive or inconclusive. Unless noted, % is scaled to controls: 0 for no effect and ±100 for the full control effect; potency is read from the fitted curve at half-maximal effect.

SMILES	Tau fluor cs	Tau FP inhib	Tau fibril ThT	Sfp PPTase inh	PLK1 PBD inh	VDR inh
COCCN(CC(=O)Nc1cccc(C)c1C)C(=O)c1cc(-c2ccncc2)nc2ccccc12	.	.	.	.	2.0%	23.3%
CCCn1ncc(CN2CCC(n3nccc3NC(=O)c3ccccc3OC)CC2)c1C	.	.	.	6.7%	2.7%	-8.8%
O=C(N/N=C/c1cn(Cc2ccccc2)c2ccccc12)c1ccncc1	25.1µM*[quencher]	14.1%	?	-5.8%	-1.7%	0.2%
O=C(O)C1CC[C@@](C(=O)O)(c2ccccc2)c2ccccc21 (stereo partly drawn)	-1.2%	8.6%	1.2%	-4.1%	.	4.9%
CN(C)CCCNc1ncnc2sc(-c3ccccc3)cc12	-11.3%	-3.6%	7.8%	56.2µM*	-7.3%	-20.9%
CSc1ncc(Cl)c(C(=O)C(C#N)c2nc3c(C)cc(C)cc3c(=O)[nH]2)n1 (stereo not drawn)	-14.0%	-1.2%	?	-9.3%	21.2µM*	?
COc1cc2cc3c(N)c(C(=O)Nc4sc(C)c(C)c4C#N)sc3nc2cc1OC	-26.9%	8.4%	5.01µM*	-20.4%	-14.8%	16.2%
Cn1c2c(c(=O)n(C)c1=O)C(C(F)(F)F)(C(F)(F)F)N=C(CCC1CCCCC1)N2	?	-0.9%	-17.9%	-5.0%	-8.6%	-8.7%
CCCCOc1ccccc1C(=O)N(Cc1ccco1)C1CCS(=O)(=O)C1 (stereo not drawn)	.	.	.	14.9%	-3.1%	13.1%
CN(C)S(=O)(=O)c1cccc(COc2cccnc2[N+](=O)[O-])c1	.	.	.	6.4%	29.9µM*	?
Cc1cccc(OCCn2c(-c3ccco3)nc3ccccc32)c1	-14.5%	12.2%	?	?	-13.3%	-8.8%
CCn1c(SCC(=O)NC(=O)NCc2ccco2)nc2sc(C)c(C)c2c1=O	-10.1%	?	?	25.1µM*	-8.9%	8.5%
CCOC(=O)c1cccc(Nc2ccc3cc(S(=O)(=O)N4CCCCC4)ccc3n2)c1	11.2µM*[quencher]	?	?	.	.	15.6%
CN(C)C(=O)/N=N/C(=O)N(C)C	-19.3%	14.1µM*	7.94µM*	.	.	6.31µM*
CC(C)CNC(=O)CN1c2cccc3cccc(c23)S1(=O)=O	.	.	.	10.4%	-2.0%	-1.3%
O=C(Cn1c(=O)n(Cc2ccc(C(=O)NCc3ccc4c(c3)OCO4)cc2)c(=O)c2ccccc21)Nc1ccccc1F	-15.4%	?	3.3%	.	.	-18.7%
CC(C)Oc1ccc(S(=O)(=O)N2CCOCC2)cc1NC(=O)CC1CCCC1	.	.	.	.	-9.8%	0.7%
O=[N+]([O-])c1ncccc1OCc1ccc(Cl)c(Cl)c1	.	.	.	-12.6%	-4.9%	1.2%
CCOC(=O)/C(=N\Nc1ccccc1)P(=O)(c1ccccc1)c1ccccc1	2.9%	5.0%	-15.6%	20µM*	-4.5%	-14.9%
C/C=C\C=C/C(=O)Nc1cccc(C2=NOC3(C2)C[C@@H](C(N)=O)N(C(=O)/C=C/C=C\C)C3)c1 (stereo partly drawn)	-9.0%	?	25.1µM*	3.55µM*	?	?
Cc1ccc2nc(C(C)(C)C)c(Cc3cccc(F)c3)n2c1	.	.	.	.	-2.0%	.
Cc1c(C(=O)Nc2cccc(C(F)(F)F)c2)oc2ccc(S(=O)(=O)N3CCC4(CC3)OCCO4)cc12	?	?	1.1%	.	.	0.4%
COc1ccccc1/C=C\C=N\n1c(-c2ccc(Cl)cc2Cl)n[nH]c1=S	-6.0%	-5.1%	4.1%	-1.7%	-27.6%	-4.9%
CCc1ccc(NC(=O)CSc2ccc(-c3ccco3)nn2)cc1	-11.3%	3.7%	-12.3%	35.5µM*	18.9µM*	79.4µM*
N#Cc1c(-c2ccco2)cc(C2CC2)nc1N	1.7%	2.5%	-11.1%	31.6µM*	-6.5%	-8.0%
CC1=C(c2ccc(NN=C(C#N)C#N)cc2)NNC(=O)C1	.	.	.	-2.6%	.	20µM*
O=c1nc2s/c(=C\c3ccc(-c4ccccc4[N+](=O)[O-])o3)c(=O)n2nc1-c1ccccc1	?	?	7.08µM*	?	?	-17.0%
O=C(c1cnccn1)N1CCC2(CC1)CCN(C(c1ccccc1)c1ccccc1)CC2	.	.	.	3.1%	.	-1.2%
O=C(O)Cn1c(=O)c(-c2ccccc2)nc2ccccc21	.	.	.	10.5%	1.0%	-5.5%
